This is a sample that favours compounds with a hit; in the whole collection about 3.4% have one here.
TEAD-YAP inh: TEAD-YAP interaction inhibition; AID 1259422; inhibition, % at 9.12 µM; hit rate 1.4% among 640,000; HEK-TIYL cells, TEAD-Gal4/YAP UAS-luciferase luminescence; in the data active = inhibition above about 32%;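 also: 0% = median of test compound wells and 100% = reference inhibitor wells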
MITF primary: human MITF inhibition, primary screen; AlphaScreen MITF homodimerization, bead proximity signal; inhibition, % at 2.6 µM; hit rate 0.91% among 650,000; in the data active = inhibition above about 50%;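 also: 0% = vehicle wells with protein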
Target sequence (O75030 whole entry, looked up): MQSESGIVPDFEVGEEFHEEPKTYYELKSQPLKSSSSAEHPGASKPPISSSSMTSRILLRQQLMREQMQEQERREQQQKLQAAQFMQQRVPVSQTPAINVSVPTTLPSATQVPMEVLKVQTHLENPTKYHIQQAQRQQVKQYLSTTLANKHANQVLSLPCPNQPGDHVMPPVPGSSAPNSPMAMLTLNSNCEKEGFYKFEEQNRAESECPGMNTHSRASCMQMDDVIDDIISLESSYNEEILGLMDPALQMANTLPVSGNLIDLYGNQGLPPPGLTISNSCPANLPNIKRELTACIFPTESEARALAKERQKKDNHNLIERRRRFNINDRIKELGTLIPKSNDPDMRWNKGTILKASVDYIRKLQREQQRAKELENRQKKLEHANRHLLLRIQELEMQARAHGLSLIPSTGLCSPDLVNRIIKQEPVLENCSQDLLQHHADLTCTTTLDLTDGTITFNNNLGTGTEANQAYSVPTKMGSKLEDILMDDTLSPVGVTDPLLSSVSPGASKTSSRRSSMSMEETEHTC
FBW7 act: activators of human E3 ligase FBW7; Q969H0; AlphaScreen FBW7–phospho-cyclin E peptide binding, activator screen; normalized activity (activation), % at 26.1 µM; hit rate 0.13% among 650,000; AID 1259310; in the data active = normalized activity above about 1.9%;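 also: purified mutant Fbw7 with reduced substrate affinity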
GPR151 activ: activators of human GPR151; AID 1508602; Q8TDV0; hit rate 1% among 650,000; PathHunter beta-arrestin GPR151 cells, luminescence; activation, % at 11.2 µM; in the data active = activation above about 4.9%;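 also: 0% = median of compound wells and 100% = cells with positive control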
* = called active by the depositor; nt = no result shown; ! = repeats disagree.

SMILES | TEAD-YAP inh | MITF primary | FBW7 act | GPR151 activ
Nc1cccc(-c2nc(NCCN3CCOCC3)c3ncn(-c4ccsc4)c3n2)c1 | 53.4* | 5.4 | 0.0 | 0.3
CNS(=O)(=O)c1ccccc1Nc1cc(Nc2cc(-c3cncnc3)nc(C)n2)ncc1C(F)(F)F | 67.7* | 3.3 | -0.2 | 2.3
CCN(CC)c1ccc(/C=N/NC(=O)c2cc([N+](=O)[O-])ccc2O)cc1 | -3.6 | 8.8 | 0.2 | -8.4
CN(CCc1ccccc1)C1CCCN(C(=O)c2scc3c2OCCO3)C1 (stereo unspecified) | -2.8 | -0.6 | -0.1 | -1.1
Cc1c(C)n(CC(O)CNc2ccccc2)c2ccccc12 (stereo unspecified) | -0.1 | 58.8* | 0.3 | 2.5
Cc1cc(/C=N/Nc2nc3ccccc3s2)c(C)n1C1CC1 | 57.4* | 15.6 | -0.1 | -0.7
COc1ccc(/C=N/NC(=O)c2cc(-c3ccc(C)o3)[nH]n2)cc1 | 8.9 | 17.1 | 0.2 | -0.6
CC1Cc2ccccc2N1C(=O)CSc1nnc(Cc2cccs2)n1C (stereo unspecified) | 47.0* | -4.1 | -0.1 | 0.2
O=C1CC(c2ccccc2)CC(O)=C1C=Nc1cccc2ccccc12 (stereo unspecified) | 1.1 | -5.1 | -0.2 | 0.7
O=C(NCc1nnc(SCc2cccc(F)c2)o1)c1ccccc1 | 55.7* | 4.6 | -0.1 | -0.1
c1ccc(Oc2ccc(Nc3nccn4c(-c5ccoc5)cnc34)cc2)cc1 | -4.1 | -3.7 | -0.2 | 1.5
Cc1ccccc1C1CC(=O)NC(SCC(=O)Nc2ccc(F)cc2)=C1C#N (stereo unspecified) | 5.2 | 10.5 | 0.2 | -0.1
CCOC(=O)C1CCN(c2c(NCCCN(CC)CC)c(=O)c2=O)CC1 | 1.4 | 1.8 | -0.1 | 1.9
Cc1nc(C)c(-c2csc(Nc3cccc(O)c3)n2)s1 | 35.0* | 10.1 | 0.0 | -1.2
Cc1cccn2cc(-c3ccc(NC(=O)c4ccco4)cc3)nc12 | -57.0 | 18.9 | 0.0 | -2.3
OCCNc1nc(Nc2ccc3ncccc3c2)nc2c1ncn2-c1ccsc1 | 34.6* | 9.7 | 0.1 | 0.8
OCc1nc2ccc(-c3ccc4nc(CO)[nH]c4c3)cc2[nH]1 | 57.8* | 14.7 | 0.1 | -5.9
COc1cccc(C2=NN3C(C2)c2cccc(OC)c2OC3c2ccc(SC)cc2)c1 (stereo unspecified) | 46.5* | -5.0 | -0.2 | -1.3
N#CC1=C(N)N(c2ccccc2)S(=O)(=O)c2cc([N+](=O)[O-])ccc21 | 56.1* | 14.0 | 0.0 | -1.3
Cc1ccc(Br)c(N2C(=O)Nc3ccccc3N2O)c1 | 2.8 | -7.1 | 0.0 | 2.0
CC(=O)Nc1ccc(-c2nc3cc(C)ccc3o2)cc1 | -46.5 | -2.4 | 0.1 | -1.4
O=C(Oc1cccc(NC(=O)c2ccccc2Cl)c1)c1ccc2c(c1)OCO2 | 59.5* | -9.3 | -0.1 | 1.6
COc1cc(OC)c(OC)cc1CNc1nc(C)c(-c2ccn(CCO)n2)s1 | 37.1* | 14.7 | -0.1 | -0.3
Cc1cc(NC(=O)CSc2nc3ccccc3c(=O)n2NC(=O)c2ccccc2)n[nH]1 | 47.0* | -2.9 | -0.3 | -3.5
CC1CCN(Cc2cc(Cn3ccnc3)c3cccnc3c2O)CC1 | 39.4* | 109.9* | -1.0 | -0.3
SMILES | TEAD-YAP inh | MITF primary | FBW7 act | GPR151 activ
O=C(N[C@H]1C[C@H]2C(=O)N3CCC[C@H]3C(=O)N2C1)c1cccs1 | -5.2 | -7.0 | -0.1 | 0.4
COCCn1c(C)cc(/C=C2/C(=O)NC(=S)N(Cc3ccco3)C2=O)c1C | -1.0 | 64.8* | -0.9 | 1.2
COc1cc(Br)ccc1OCC(=O)N/N=C/C(=O)c1cccc([N+](=O)[O-])c1 | 2.9 | 3.5 | 0.0 | 0.3
CN(Cc1ccccc1)c1ccnc2c(-c3ccc(CO)cc3)cnn12 | -39.2 | -12.5 | 0.2 | 0.3
COc1cccc(NC(=O)N(Cc2nnc3n2CCCCC3)c2ccccc2C)c1 | -2.9 | -4.0 | 0.0 | 1.6
Cc1cccc(-n2c(O)c(/C=N/c3nn[nH]n3)c(=O)[nH]c2=O)c1 | 3.7 | 16.7 | 0.8 | -1.3
CCCCn1c(=S)[nH]c2ccccc21 | 6.1 | 2.7 | 2.0* | 2.2
CCCNC(=O)c1ccnc(NCCN2CCOCC2)c1 | -0.7 | 15.8 | 0.3 | 0.8
O=C(O)c1cccc(-c2cnn3c(N4CCC[C@H]4CO)ccnc23)c1 | 100.8* | 18.4 | -0.2 | -5.6
CNC(=O)c1ccccc1Nc1cc(Nc2ccc(N3CCOCC3)cc2)ncc1C(F)(F)F | 75.1* | 0.2 | -0.3 | -0.2
CC(c1ccccc1)S(=O)(=O)CCSC(=N)N (stereo unspecified) | 9.4 | 2.4 | -0.2 | 0.0
COc1cccc(-c2nc3sc4c(c3c(=O)n2Cc2ccccc2F)CCCC4)c1 | 32.3* | 6.3 | 0.2 | -0.7
O=C(COc1ccccc1)Nc1cc([N+](=O)[O-])ccc1O | 56.3* | 3.2 | -0.1 | -8.3
O=C(O)c1cccc(COc2ccc(CO)cc2Br)c1 | 84.5* | 7.0 | 0.1 | -12.6

From PubChem BioAssay
